# Source: PubChem
# The list is not random: actives were taken first. Their share in the collection is about 6.3%.
# ATXN2 expr inh – ATXN2 expression inhibition; HEK-293 ATXN2-luciferase reporter, luminescence, 24 h; Potency, µM (titrated, usually from 57 µM), for inactives: at the highest dose activity change, negative = inhibition, hits mostly inhibitors; 360,000 tested, 0.72% active; AID 1745845; further: on the % scale 0 is the no-effect control and ±100 the full control effect; nearly all actives have a fitted effect of over 55% in size
#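 qHTS (up to 57 uM final) was run with 24 h compound exposure of reporter cells at 37 °C. Each well was multiplexed: SteadyGlo luminescence measured ATXN2-luciferase expression after a fluorogenic Gly-Phe-AFC viability readout (25 uM final).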
# S2 tox – viability counter-screen for ATXN expression inhibitors; 400,000 tested, 0.49% active; Potency, µM (doses to about 56.7 µM), most hits filed as cytotoxic; S2 cells (HEK-293 line with an ATXN2-luciferase reporter) viability, CellTiter-Fluor protease fluorescence, 24 h; AID 651635; further: nearly all actives have a fitted effect of over 40% in size
# HepG2 viability – counter-screen for TGF-b inhibitors: cytotoxicity in HepG2 cells; HepG2 CAGA-GFP viability, ATP luminescence, 18 h; Potency, µM (titrated, usually from 46.1 µM), for the others: at the highest dose activity change, negative = cytotoxicity, usual class: cytotoxic; 410,000 tested, 0.76% active
#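 CellTiter-Glo luminescence gave cytotoxicity after 18 hours at 37 degrees C. The cells were HepG2 CAGA-GFP in 1% FBS DMEM, stimulated with 500 pg/mL TGF-beta after compound addition. %Activity was normalised to no-cell wells (complete cell-killing) and DMSO (no toxicity), and curves were fitted and classified.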
# Gal4-VP16 FLuc – inhibits Gal4-VP16 luciferase reporter, ROR gamma counter-screen | Drosophila S2 Gal4-VP16 UAS-luciferase, luminescence, 20 h | Potency, µM (highest dose often 53.6 µM), for the others: top-dose activity, negative = inhibition, most hits filed as inhibitors | 310,000 tested, 3.5% active;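 further: Gal4-VP16 expression switched on by copper sulfate through the metallothionein promoter; on the % scale 0 is the no-effect control and ±100 the full control effect; nearly all actives have a fitted effect of over 50% in size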
# RORg inh – blocks mouse ROR gamma transcriptional activity; P51450; Drosophila S2 Gal4-RORgamma UAS-luciferase reporter, 20 h; Potency, µM (series often up to 53.6 µM), for the others: at the top dose activity change, negative = inhibition, most hits filed as inhibitors; 310,000 tested, 5.4% active; AID 2551; further: on the % scale 0 is the no-effect control and ±100 the full control effect; nearly all actives have a fitted effect of over 60% in size
# Target sequence (P51450 whole entry, looked up, the tested form may be a part): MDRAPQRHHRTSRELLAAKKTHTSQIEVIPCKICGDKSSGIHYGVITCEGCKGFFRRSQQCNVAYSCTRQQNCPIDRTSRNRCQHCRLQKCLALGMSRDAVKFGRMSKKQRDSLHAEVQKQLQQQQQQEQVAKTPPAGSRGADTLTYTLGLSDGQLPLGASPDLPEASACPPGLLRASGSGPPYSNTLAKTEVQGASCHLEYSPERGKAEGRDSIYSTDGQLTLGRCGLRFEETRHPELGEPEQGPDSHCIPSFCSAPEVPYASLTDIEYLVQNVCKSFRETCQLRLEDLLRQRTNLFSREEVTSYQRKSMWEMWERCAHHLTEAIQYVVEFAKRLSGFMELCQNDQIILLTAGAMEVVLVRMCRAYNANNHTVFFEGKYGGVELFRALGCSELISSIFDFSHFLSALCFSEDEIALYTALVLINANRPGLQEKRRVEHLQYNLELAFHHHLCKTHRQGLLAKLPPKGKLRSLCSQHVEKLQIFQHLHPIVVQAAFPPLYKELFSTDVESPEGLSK
#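 Luciferase reporter read in Schneider cells carrying Gal4-RORγ (mouse) and UAS-Photinus luciferase; cells given compound 1 h before 700 uM copper sulfate induction, then incubated 20 h at ambient temperature.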
# TGFb inhibitor – inhibitors of TGF-b signaling. HepG2 CAGA-GFP TGF-b/SMAD3 reporter, GFP fluorescence, 18 h; TGF-beta stimulated, 500 pg/mL final. Potency, µM (series often up to 46.1 µM), for the others: at the top dose activity, negative = inhibition, actives largely listed as inhibitors. 410,000 tested, 1.2% active; further: on the % scale 0 is the no-effect control and ±100 the full control effect; nearly all actives have a fitted effect of over 65% in size
#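 Per well, imaged GFP fluorescence of HEPG2 CAGA-GFP cells gives the signal; cells get compound, then TGF-beta (500 pg/mL final), 18 h at 37 degrees C; %Activity versus -TGF-beta and +DMSO controls.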
# An asterisk follows results filed as active; i = inactive; u = inconclusive; x = no result given; [ ] = dose if it differs, or a comment. The call rests on the fitted dose curve; in most records, active means well fitted curve in the direction sought with a large enough effect; inconclusive means small, poorly fitted or top-dose-only effect, or another doubt; inactive means no such curve, though single readings can be large; an effect the other way counts as inactive or inconclusive. Potency means the concentration at half of the fitted maximal effect.
SMILES,ATXN2 expr inh,S2 tox,HepG2 viability,Gal4-VP16 FLuc,RORg inh,TGFb inhibitor
S=C(NCc1ccco1)Nc1ccc(Oc2ccccc2)cc1,x,i,-27%,u,6.3µM*,u
COc1ccccc1CCC(=O)O,x,x,-6%,x,x,1%
OC1c2cc(Br)ccc2N=C2CCCN21 (configuration not stated),x,16µM*,-104%,-7%,23%,u
CCN(CC)c1cc2c(cc1F)c(=O)c(S(=O)(=O)c1cc(C)ccc1C)cn2Cc1ccccc1,x,x,-11%,x,x,0%
O=C(CCC(=O)OCC(=O)c1ccccc1)NC1CCCCC1,1%,i,5.6µM*,-5%,-6%,u
C=CCc1ccccc1OCC(=O)N/N=C/c1ccc(OC(C)=O)cc1OC(C)=O,22µM*,i,-3%,u,7.1µM*,2%
C=C1C(=O)OC2C1CC/C(C)=C/CCC1(C)OC21 (configuration not stated),x,x,x,4µM*,4.5µM*,x
Cc1ccccc1-c1nc(-n2ccnc2)c2ccccc2n1,x,x,x,9%,10µM*,x
CCn1c(=N)n(CC(=O)c2cccc([N+](=O)[O-])c2)c2ccccc21,-15%,u,-18%,-2%,-25%,-11%
CC(=O)N1CCCc2cc(S(=O)(=O)N3CCC(C(=O)Nc4cccc(Cl)c4C)CC3)ccc21,2%,i,-2%,x,x,-13%
O=C(CNc1ccc2ccccc2c1)N/N=C/c1ccc([N+](=O)[O-])o1,-6%,u,7.9µM*,u,-18%,8.9µM*
O=C(Nc1nnc(-c2ccncc2)o1)c1ccccc1F,-19%,i,3%,10µM*,u,-1%
O=C(O)c1ccc(-c2c[nH]c3ncc(-c4ccccc4)cc23)cc1C1CCCC1,4%,x,x,x,x,x
COCCCNC(=O)c1cc2cc(Br)ccc2oc1=O,-17%,i,1%,-1%,11%,4%
CC(=O)c1cccc(NC(=S)NCc2ccco2)c1,x,u,-10%,1%,-4%,-26%
O=C(Cc1ccccc1)NNC(=S)Nc1ccccc1,12%,i,-3%,-17%,u,2%
CCn1c(O)c(N=NC(=O)CNC(=O)c2ccccc2F)c2ccccc21,-1%,i,11%,-2%,-12%,-1%
[2H]c1c([2H])c([2H])c(C(=O)c2sc(N3CCCCCC3)nc2-c2ccccc2)c([2H])c1[2H],2%,i,3%,1%,-36%,14µM*
COc1cc2c(cc1OC)C(C)N(C(=O)c1cc3c(s1)-c1ccccc1OC3)CC2 (configuration not stated),25µM*,u,-29%,-10%,-39%,11µM*
Oc1ccccc1C1C=C(c2ccc3c(c2)OCO3)NC(c2ccc(Br)cc2)N1 (configuration not stated),x,x,-22%,x,x,-11%
Cc1ccc(C(=O)N2CCOc3ccc(CN4CCN(Cc5ccccn5)CC4)cc3C2)cc1,x,i,x,x,x,x
Cc1c(NC(=O)c2ccc(-c3ccccc3)cc2)cccc1C(=O)O,-2%,i,1%,u,10µM*,3%
Cc1oc(-c2ccoc2)nc1CN(CC1CCC(=O)N1)C(C)C (configuration not stated),-5%,i,-11%,-5%,-11%,-12%
CCN(CC(=O)Nc1ccc(NC(C)=O)cc1)c1ccc(C(F)(F)F)cn1,5%,i,3.5µM*,-7%,7%,3%
CCCOc1ccc(C(=O)NC(=S)NNC(=O)c2c(-c3ccccc3)noc2C)cc1,u,i,-17%,u,4µM*,u
SMILES,ATXN2 expr inh,S2 tox,HepG2 viability,Gal4-VP16 FLuc,RORg inh,TGFb inhibitor
CCOc1ccccc1/C=C/c1onc(C)c1S(=O)(=O)N1CCC(C(=O)N(CC)CC)CC1,x,u,5%,-6%,-43%,u
CCn1c(=O)cc(OCC(=O)NCc2ccc(C)o2)c2ccccc21,43%,i,-7%,7%,14µM*,36%
CC(C)N=C1NN=C(c2ccc(F)cc2)CS1,u,i,-53%,u,7.1µM*,-18%
CCC/C(C#CCCN1C(=O)c2ccccc2C1=O)=C1/c2ccccc2C(=O)N1c1ccccc1,u,u,-4%,x,x,-3%
COc1ccc(NC(=O)COC(=O)CN2C(=O)C3CCCCC3C2=O)cc1 (configuration not stated),x,i,1%,x,x,-7%
NC(=S)N/N=C/c1ccc(-c2cc(Cl)c(Cl)cc2Cl)o1,7%,i,-17%,1.1µM*,0.56µM*,-18%
CN(C)CCCN(C(=O)c1ccc(C(=O)c2ccccc2)cc1)c1nc2cc3c(cc2s1)OCO3,u,u,11µM*,-15%,u,u
O=C(NC(=S)Nc1ccc(N2CCOCC2)cc1)c1ccc(Cl)cc1,-1%,i,3%,7.1µM*,4µM*,-3%
O=[N+]([O-])c1ccc(O/N=[N+](\[O-])N2CCN(c3ncccn3)CC2)c([N+](=O)[O-])c1,x,x,-91%,x,x,10µM*
O=C(OCn1ncc(Br)c(Br)c1=O)c1ccc(F)cc1,7.9µM*,14µM*,10µM*,0.63µM*,u,11µM*
CC12CC3CC(C)(C1)CC(C(=O)N1CCN(C(=O)C4CCCO4)CC1)(C3)C2 (configuration not stated),-2%,i,-21%,x,x,u
O=C(CC(Nc1ccccc1Cl)C(=O)O)c1ccccc1 (configuration not stated),132%,i,-1%,27%[10 µM],7.1µM*,1%
COc1ccc(CNC(=O)Cn2nc(C(F)(F)F)c(Br)c2C)cc1,-3%,i,5%,0%,5%,0%
CCOC(=O)/C(O)=C(\C#N)c1nc2ccccc2[nH]1,3%,i,-24%,-6%,u,-19%
COc1ccc(N2CCN(CCCNC(=O)c3sc4ncccc4c3-n3cccc3)CC2)cc1,0%,u,-46%,x,x,-17%
O=C(NC1=NCCS1)c1cccc(OC(F)F)c1,11%,i,7%,-29%,11µM*,16%
CCNc1nc(NCC)nc(N(C)/N=C/c2ccco2)n1,-3%,i,-16%,20µM*,3.5µM*,1%
O=C(OCc1cnc(Cl)s1)c1ccccc1Cl,8%,i,4%,1%,28%,23%
O=C(Nc1ccc(Br)cc1F)c1cc(S(=O)(=O)NC2CCCCC2)ccc1F,x,x,-70%,x,x,u
Cc1ccc(C2=Nc3ccccc3SC(c3cccc([N+](=O)[O-])c3)C2)cc1 (configuration not stated),x,i,1%,13µM*,5.6µM*,7%
Cc1ccc(C23CC4CC(CC(C(=O)N(C)C)(C4)C2)C3)cc1,0%,i,-1%,-1%,-9%,17%
O=C(NC(=S)Nc1ccccc1)c1csnn1,-5%,i,-8%,u,5.6µM*,-16%
